Measured values published in PubChem BioAssay AID1049 (The Scripps Research Institute Molecular Screening Center, 2008).
The whole screen tested about 200,000 compounds, of which about 780 (0.39%) were called active. Rule as the data show it: active = TR-FRET ratio above about 2000; inactive = the rest. The entries come from a sample that favours actives as a whole.

Assay: detection-format interference in TR-FRET ratio – biochemical, artefact control for PPARgamma SRC-2 agonist project, primary screen (AID 1049)
Conditions: TR-FRET artefact counter-screen; at 8 µM; stronger effect = higher value
With `CC(=O)c1sc2nc(SCC(=O)N3CCCCC3)[nH]c(=O)c2c1C` the TR-FRET ratio was 1990 (active). In the case of `O=C(c1ccccc1Cl)N(Cc1ccccc1F)N1C(=O)CCCC1=O`, the TR-FRET ratio is reported as 1650 (inactive). For `COc1ccc(-c2nnco2)cc1OC`, the TR-FRET ratio was 1520 (inactive). In the case of `CCOc1ccc(C(=O)Nc2cccc(-c3ccc4nncn4n3)c2)cc1`, the TR-FRET ratio is reported as 1400 (inactive). For `C/C(=N\OCC(=O)Nc1ccc(Br)cc1)c1cccs1`, the TR-FRET ratio was 1350 (inactive). In the case of `CCOc1ncccc1C(=O)OCC(=O)NC1CC1`, the TR-FRET ratio is reported as 1600 (inactive). In the case of `COc1cc(OC)cc(C(=O)Nc2ccc(S(=O)(=O)Nc3cc(C)on3)cc2)c1`, the TR-FRET ratio is reported as 1400 (inactive). For `CC(C)OCCCNC(=O)c1ccc(C2SCC(=O)N2Cc2ccco2)cc1` (stereo not drawn), the TR-FRET ratio was 1510 (inactive). With `CCOC(=O)C1CCN(C(=O)Cn2cc(C#N)c3ccccc32)CC1` the TR-FRET ratio was 1470 (inactive). With `O=C(COC(=O)c1c2c(nc3ccccc13)CCCC2)c1ccc(Br)s1` the TR-FRET ratio was 2060 (active). In the case of `COc1cc2c(cc1O)C(SC)=NC(C)(C)C2`, the TR-FRET ratio is reported as 1660 (inactive). With `Cc1ccc(-c2nc(C)sc2CC(=O)O)cc1` the TR-FRET ratio was 1600 (inactive). In the case of `O=C(CSCc1ccccc1)N1CCc2ccccc21`, the TR-FRET ratio is reported as 1410 (inactive). In the case of `N#Cc1c(-c2ccc(Cl)cc2)c2c([nH]c1=S)CCCC2`, the TR-FRET ratio is reported as 2030 (active). For `O=C(/C=C/c1ccc(Cl)cc1Cl)NCc1ccco1`, the TR-FRET ratio was 1530 (inactive). For `N#Cc1ccc(-c2ccc(Cl)cc2)nc1Oc1ccc(F)cc1`, the TR-FRET ratio was 5180 (active). In the case of `C=CCn1c(-c2sc(-c3ccccc3)nc2C)n[nH]c1=S`, the TR-FRET ratio is reported as 1590 (inactive). For `Cc1ccc(S(=O)(=O)NC(C(=O)N2CCOCCOCCOCCOCC2)c2ccccc2)cc1` (stereo not drawn), the TR-FRET ratio was 1360 (inactive). With `CC(=O)c1cccc(CN2CCC(CO)(Cc3ccccc3)CC2)c1` the TR-FRET ratio was 1590 (inactive). For `NC(=O)CSc1oc(-c2cccs2)nc1S(=O)(=O)c1ccccc1`, the TR-FRET ratio was 2010 (active). In the case of `COc1ccc(-c2csc(Cc3nc(O)cs3)n2)cc1`, the TR-FRET ratio is reported as 1650 (inactive). In the case of `Cc1cc(OCC(=O)NC2CCN(C)CC2)ccc1[N+](=O)[O-]`, the TR-FRET ratio is reported as 1540 (inactive). For `COc1ccc(CSc2nc(N3CCOCC3)c3c(c2C#N)CC(C)(C)OC3)cc1`, the TR-FRET ratio was 1500 (inactive). For `COc1cc(SC#N)ccc1N=Cc1c(C)[nH]n(-c2ccc(C)cc2)c1=O`, the TR-FRET ratio was 1980 (active). For `CCN(CCn1cccn1)Cc1cn[nH]c1-c1ccc(OC)cc1F`, the TR-FRET ratio was 1510 (inactive). With `CCOC(=O)c1cc2sccc2n1Cc1ccc(C#N)cc1` the TR-FRET ratio was 1400 (inactive). In the case of `c1ccc(COc2nsnc2N2CCOCC2)cc1`, the TR-FRET ratio is reported as 1720 (inactive). In the case of `Cc1cc(C)c2nc(N3CCCC3)c(C#N)cc2c1`, the TR-FRET ratio is reported as 1740 (inactive).
